{"source": "the supplement of paper PMC12282887", "test_in_all_cases": "promoter activity interaction Z-score (Lux/OD deviation from empty-vector control); higher = stronger promoter induction by the compound", "key": {"[1]": {"test_system": "E. coli BW25113 micFp lux reporter", "conditions": "0.01 µg/ml", "in_short": "(§1)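 E. coli BW25113, as wild type or one of three single-gene deletion strains, carried low-copy luxCDABE promoter reporters and grew in 40 µl LB Lennox in 384-well plates at 37°C, with OD600 and luminescence read every 30 min for 12 h. Each compound was run at four 1:2 dilutions in biological duplicates, integration spanned 0–8 h for wild type and 1–9 h for deletion strains, and wells under 10% of the median growth value were dropped. The score is the Z-transformed residual of growth-normalised luminescence fitted against a control.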"}, "[2]": {"test_system": "E. coli BW25113 ompFp lux reporter", "in_short": "as §1"}, "[3]": {"test_system": "E. coli BW25113 robp lux reporter", "in_short": "as §1"}, "[4]": {"test_system": "E. coli BW25113 soxSp lux reporter", "in_short": "as §1"}, "[5]": {"test_system": "E. coli BW25113 tolCp lux reporter", "in_short": "as §1"}, "[6]": {"conditions": "0.0012 µg/ml, genetic background: wild type"}, "[7]": {"conditions": "0.0012 µg/ml, genetic background: ΔmarA"}, "[8]": {"conditions": "0.0012 µg/ml, genetic background: Δrob"}, "[9]": {"conditions": "0.0012 µg/ml, genetic background: ΔsoxS"}, "[10]": {"conditions": "0.0024 µg/ml, genetic background: wild type"}, "[11]": {"conditions": "0.0024 µg/ml, genetic background: ΔmarA"}, "[12]": {"conditions": "0.0024 µg/ml, genetic background: Δrob"}, "[13]": {"conditions": "0.0024 µg/ml, genetic background: ΔsoxS"}, "[14]": {"conditions": "0.0048 µg/ml, genetic background: wild type"}, "[15]": {"conditions": "0.0048 µg/ml, genetic background: ΔmarA"}, "[16]": {"conditions": "0.0048 µg/ml, genetic background: Δrob"}, "[17]": {"conditions": "0.0048 µg/ml, genetic background: ΔsoxS"}, "[18]": {"conditions": "0.01 µg/ml, genetic background: wild type"}, "[19]": {"conditions": "0.01 µg/ml, genetic background: ΔmarA"}, "[20]": {"conditions": "0.01 µg/ml, genetic background: Δrob"}, "[21]": {"conditions": "0.01 µg/ml, genetic background: ΔsoxS"}}, "note": "± gives the standard deviation of the averaged measurements."}
{"molecule": "CO/N=C(\\C(=O)N[C@@H]1C(=O)N2C(C(=O)O)=C(COC(C)=O)CS[C@H]12)c1csc(N)n1", "note": "[Cefotaxime]", "values": [{"measurement": "promoter activity interaction Z-score", "setting": "[1]; genetic background: Δrob", "result": "-0.0107 ± 0.074"}, {"measurement": "promoter activity interaction Z-score", "setting": "[1]; genetic background: ΔsoxS", "result": "-0.133 ± 0.077"}, {"measurement": "promoter activity interaction Z-score", "setting": "[2]; [6]", "result": "-0.111 ± 0.025"}, {"measurement": "promoter activity interaction Z-score", "setting": "[2]; [7]", "result": "-0.439 ± 0.11"}, {"measurement": "promoter activity interaction Z-score", "setting": "[2]; [8]", "result": "-0.492 ± 0.1"}, {"measurement": "promoter activity interaction Z-score", "setting": "[2]; [9]", "result": "0.179 ± 0.43"}, {"measurement": "promoter activity interaction Z-score", "setting": "[2]; [10]", "result": "0.0538 ± 0.32"}, {"measurement": "promoter activity interaction Z-score", "setting": "[2]; [11]", "result": "0.191 ± 0.18"}, {"measurement": "promoter activity interaction Z-score", "setting": "[2]; [12]", "result": "-0.287 ± 0.12"}, {"measurement": "promoter activity interaction Z-score", "setting": "[2]; [13]", "result": "-0.23 ± 0.033"}, {"measurement": "promoter activity interaction Z-score", "setting": "[2]; [14]", "result": "-0.24 ± 0.46"}, {"measurement": "promoter activity interaction Z-score", "setting": "[2]; [15]", "result": "-0.537 ± 0.14"}, {"measurement": "promoter activity interaction Z-score", "setting": "[2]; [16]", "result": "-0.409 ± 0.18"}, {"measurement": "promoter activity interaction Z-score", "setting": "[2]; [17]", "result": "-0.158 ± 0.26"}, {"measurement": "promoter activity interaction Z-score", "setting": "[2]; [18]", "result": "-0.753 ± 0.55"}, {"measurement": "promoter activity interaction Z-score", "setting": "[2]; [19]", "result": "-2.18 ± 0.79"}, {"measurement": "promoter activity interaction Z-score", "setting": "[2]; [20]", "result": "-0.598 ± 0.51"}, {"measurement": "promoter activity interaction Z-score", "setting": "[2]; [21]", "result": -2.53}, {"measurement": "promoter activity interaction Z-score", "setting": "[3]; [6]", "result": "-0.219 ± 0.23"}, {"measurement": "promoter activity interaction Z-score", "setting": "[3]; [7]", "result": "-0.756 ± 0.2"}, {"measurement": "promoter activity interaction Z-score", "setting": "[3]; [8]", "result": "-0.209 ± 0.28"}, {"measurement": "promoter activity interaction Z-score", "setting": "[3]; [9]", "result": "-0.0836 ± 0.31"}, {"measurement": "promoter activity interaction Z-score", "setting": "[3]; [10]", "result": "-0.0844 ± 0.072"}, {"measurement": "promoter activity interaction Z-score", "setting": "[3]; [11]", "result": "0.0702 ± 0.056"}, {"measurement": "promoter activity interaction Z-score", "setting": "[3]; [12]", "result": "0.0668 ± 0.073"}, {"measurement": "promoter activity interaction Z-score", "setting": "[3]; [13]", "result": "-0.0496 ± 0.19"}, {"measurement": "promoter activity interaction Z-score", "setting": "[3]; [14]", "result": "0.227 ± 0.29"}, {"measurement": "promoter activity interaction Z-score", "setting": "[3]; [15]", "result": "-0.466 ± 0.095"}, {"measurement": "promoter activity interaction Z-score", "setting": "[3]; [16]", "result": "0.0502 ± 0.2"}, {"measurement": "promoter activity interaction Z-score", "setting": "[3]; [17]", "result": "-0.0174 ± 0.097"}, {"measurement": "promoter activity interaction Z-score", "setting": "[3]; [18]", "result": "-1.42 ± 0.066"}, {"measurement": "promoter activity interaction Z-score", "setting": "[3]; [19]", "result": "-2.06 ± 1.6"}, {"measurement": "promoter activity interaction Z-score", "setting": "[3]; [20]", "result": "-1.76 ± 0.19"}, {"measurement": "promoter activity interaction Z-score", "setting": "[3]; [21]", "result": "-2.39 ± 0.34"}, {"measurement": "promoter activity interaction Z-score", "setting": "[4]; [6]", "result": "0.251 ± 0.06"}, {"measurement": "promoter activity interaction Z-score", "setting": "[4]; [7]", "result": "-0.00348 ± 0.14"}, {"measurement": "promoter activity interaction Z-score", "setting": "[4]; [8]", "result": "0.17 ± 0.16"}, {"measurement": "promoter activity interaction Z-score", "setting": "[4]; [9]", "result": "0.0148 ± 0.24"}, {"measurement": "promoter activity interaction Z-score", "setting": "[4]; [10]", "result": "0.182 ± 0.044"}, {"measurement": "promoter activity interaction Z-score", "setting": "[4]; [11]", "result": "0.121 ± 0.06"}, {"measurement": "promoter activity interaction Z-score", "setting": "[4]; [12]", "result": "0.225 ± 0.25"}, {"measurement": "promoter activity interaction Z-score", "setting": "[4]; [13]", "result": "0.066 ± 0.3"}, {"measurement": "promoter activity interaction Z-score", "setting": "[4]; [14]", "result": "-0.0447 ± 0.15"}, {"measurement": "promoter activity interaction Z-score", "setting": "[4]; [15]", "result": "-0.225 ± 0.1"}, {"measurement": "promoter activity interaction Z-score", "setting": "[4]; [16]", "result": "-0.0284 ± 0.17"}, {"measurement": "promoter activity interaction Z-score", "setting": "[4]; [17]", "result": "-0.179 ± 0.2"}, {"measurement": "promoter activity interaction Z-score", "setting": "[4]; [18]", "result": "-0.209 ± 0.042"}, {"measurement": "promoter activity interaction Z-score", "setting": "[4]; [19]", "result": "-0.312 ± 0.071"}, {"measurement": "promoter activity interaction Z-score", "setting": "[4]; [20]", "result": "-0.223 ± 0.19"}, {"measurement": "promoter activity interaction Z-score", "setting": "[4]; [21]", "result": "0.193 ± 0.17"}, {"measurement": "promoter activity interaction Z-score", "setting": "[5]; [6]", "result": "0.0259 ± 0.64"}, {"measurement": "promoter activity interaction Z-score", "setting": "[5]; [7]", "result": "0.293 ± 0.38"}, {"measurement": "promoter activity interaction Z-score", "setting": "[5]; [8]", "result": "-0.312 ± 0.38"}, {"measurement": "promoter activity interaction Z-score", "setting": "[5]; [9]", "result": "-0.0825 ± 0.76"}, {"measurement": "promoter activity interaction Z-score", "setting": "[5]; [10]", "result": "0.373 ± 1.2"}, {"measurement": "promoter activity interaction Z-score", "setting": "[5]; [11]", "result": "0.241 ± 0.74"}, {"measurement": "promoter activity interaction Z-score", "setting": "[5]; [12]", "result": "-0.132 ± 1.1"}, {"measurement": "promoter activity interaction Z-score", "setting": "[5]; [13]", "result": "-0.287 ± 1.4"}, {"measurement": "promoter activity interaction Z-score", "setting": "[5]; [14]", "result": "0.132 ± 0.29"}, {"measurement": "promoter activity interaction Z-score", "setting": "[5]; [15]", "result": "-0.365 ± 0.46"}, {"measurement": "promoter activity interaction Z-score", "setting": "[5]; [16]", "result": "-0.311 ± 0.89"}, {"measurement": "promoter activity interaction Z-score", "setting": "[5]; [17]", "result": "0.17 ± 0.82"}, {"measurement": "promoter activity interaction Z-score", "setting": "[5]; [18]", "result": "-0.425 ± 1.4"}, {"measurement": "promoter activity interaction Z-score", "setting": "[5]; [19]", "result": "-0.436 ± 0.19"}, {"measurement": "promoter activity interaction Z-score", "setting": "[5]; [20]", "result": "0.622 ± 1.5"}, {"measurement": "promoter activity interaction Z-score", "setting": "[5]; [21]", "result": "-0.234 ± 0.026"}]}
